Compounds with a hit are over-represented: about 2.9% of the library has one in this group of screens.
MEKK2mut PB1 HTS: signal of MEK5 binding to mutant human MEKK2 PB1 domain; bead flow cytometry, Alexa488-MEK5 binding to MEKK2 mutant; percent response, % at 10 µM; hit rate 0.35% among 290,000; AID 1530; in the data active means percent response above about 24%, passing the limit was not always enough
MEKK2wt PB1 HTS: raises or lowers MEK5 binding to wildtype human MEKK2 PB1 domain | binding response (% of control), % at 10 µM | hit rate 1.1% among 290,000 | Q9Y2U5 | bead flow cytometry, Alexa488-MEK5 binding to MEKK2 WT; actives lie on both sides; in the data active means binding response below about 67% or above about 130%
CRFR2-BP antag: antagonists of CRF-binding protein/CRF-R2 receptor complex | hit rate 0.59% among 350,000 | HEK293 CRF-R2/CRF-BP, CRF-induced calcium fluorescence | AID 588475 | inhibition, % at 11.8 µM;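 active means inhibition of the ligand-induced calcium signal above about 50% at the single tested concentration, limit read from the data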
CRFR2-BP ag: CRF-BP/CRF-R2 complex agonism | activation, % at 13.2 µM | hit rate 0.46% among 350,000 | HEK293 CRF-R2/CRF-BP, calcium dye fluorescence (FLIPR); percent of saturating CRF peptide response;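 active means activation of at least 50%, plus an integration ratio under a set limit after plate pattern correction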;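 further: plate controls were neutral control wells without compound for no effect and CRF at EC100 for full effect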
MEKK3 PB1 HTS: modulators (inhibitors or enhancers) of MEK5 binding to human MEKK3 PB1 domain. bead-based flow cytometry, Alexa488-MEK5 binding to MEKK3; actives lie on both sides; 0 = blocked by unlabeled MEK5, 100 = vehicle. binding response (% of control), % at 10 µM. hit rate 1.4% among 290,000. AID 1529;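 active means binding response more than 3 SD above or below the average of its plate-row segment, actives on both sides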;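 further: Alexa488 bead fluorescence after subtracting the streptavidin-only scavenger bead signal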
Target sequence (Q99759 whole entry, looked up, the tested form may be a part): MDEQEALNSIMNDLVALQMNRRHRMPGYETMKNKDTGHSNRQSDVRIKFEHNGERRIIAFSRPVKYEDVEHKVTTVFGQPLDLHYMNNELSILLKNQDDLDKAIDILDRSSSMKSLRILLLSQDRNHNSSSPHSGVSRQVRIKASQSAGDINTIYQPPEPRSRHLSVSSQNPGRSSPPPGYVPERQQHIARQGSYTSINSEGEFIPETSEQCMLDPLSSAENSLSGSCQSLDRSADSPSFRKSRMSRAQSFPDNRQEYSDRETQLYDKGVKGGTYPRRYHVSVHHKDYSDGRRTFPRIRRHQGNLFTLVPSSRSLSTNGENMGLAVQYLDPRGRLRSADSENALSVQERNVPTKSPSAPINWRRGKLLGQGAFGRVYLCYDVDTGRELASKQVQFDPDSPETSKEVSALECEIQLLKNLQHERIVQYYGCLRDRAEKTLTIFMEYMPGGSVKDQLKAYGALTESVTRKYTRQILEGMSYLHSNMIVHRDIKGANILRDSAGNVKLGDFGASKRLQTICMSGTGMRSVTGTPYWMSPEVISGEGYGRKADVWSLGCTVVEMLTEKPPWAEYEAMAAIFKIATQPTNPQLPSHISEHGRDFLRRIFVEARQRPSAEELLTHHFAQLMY
ABCB6 inh MLPCN: blocks the human ABCB6 transporter | fluorescence ratio to DMSO, % at 10 µM | K562-ABCB6 porphyrin accumulation, flow cytometry, 1 h; active compounds read low | Q9NP58 | hit rate 0.19% among 360,000;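 active means fluorescence ratio to DMSO below 75%, the collection mean minus 3 SD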;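 further: signal is porphyrin accumulated inside mitochondria; 100% equals median channel fluorescence of DMSO control wells; lower ratio means ABCB6 inhibition with less porphyrin fluorescence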
An asterisk follows results filed as active; i = inactive; x = no result shown.

SMILES | MEKK2mut PB1 HTS | MEKK2wt PB1 HTS | CRFR2-BP antag | CRFR2-BP ag | MEKK3 PB1 HTS | ABCB6 inh MLPCN
CCOC(=O)/C(=C/c1ccc(N2CCC(c3ccccc3)=N2)cc1)C(C)=O | -2 | 93 | -307 | 254* | 95 | 232
COc1ccc(CNC(=O)[C@H](C)NC(=O)C2CCN(S(=O)(=O)c3ccc(F)cc3)CC2)cc1 | 2 | 100 | 82* | -1 | 100 | 104
CCOC(=O)CC1C(=O)NCCN1C(=O)c1cccc(OC)c1 (stereo not drawn) | 12 | 109 | 6 | 0 | 108 | 106
CCCC(=O)Nc1c(C)n[nH]c1C | 0 | 99 | -2 | 2 | 95 | 92
COc1ccc(NC(=O)c2nc3nccc(C)n3n2)cc1S(=O)(=O)N1CCOCC1 | x | x | 108* | 0 | x | 100
CCOc1ccc(CCNC(=O)c2cccc(NC3=NC4CS(=O)(=O)CC4S3)c2)cc1 (stereo not drawn) | 3 | 105 | 8 | -2 | 98 | 99
COc1cc2c(cc1NC(=O)COC(=O)CNC(=O)c1ccccc1)oc1ccccc12 | 4 | 110 | 76* | 1 | 104 | 98
CCCn1c(C(C)NS(=O)(=O)c2ccccc2)n[nH]c1=S (stereo not drawn) | 3 | 108 | 62* | -1 | 109 | 101
COc1ccc(S(=O)(=O)N2CCOCC2)cc1NC(=O)CN1C(=O)NC2(CCCC2)C1=O | x | x | 7 | -1 | x | 96
COc1cccc(-n2nc(C#N)c(Cl)cc2=O)c1 | -10 | 76 | 74* | -3 | 78 | 106
COc1ccc(OC)c(C2C(C(=O)c3ccc(C)o3)=C(O)C(=O)N2CCN2CCOCC2)c1 (stereo not drawn) | -2 | 101 | 12 | -1 | 96 | 97
Cn1cccc1/C=C1\CC(C(C)(C)C)C/C(=C\c2cccn2C)C1=O (stereo not drawn) | -4 | 87 | -119 | 79* | 94 | 295
Cc1ccc(S(=O)(=O)NNC(=S)Nc2cccc(F)c2)cc1 | 2 | 100 | 93* | -1 | 98 | 95
N=c1c2c(ncn1CCCO)Oc1cc(O)ccc1C2c1ccccc1 (stereo not drawn) | 4 | -4.0* | 2 | 0 | 106 | 98
COc1ccc(-c2ccc(N3C(c4ccsc4)=Cc4ccc(F)cc4C3c3c[nH]c4ccccc34)cc2)cc1 (stereo not drawn) | x | x | x | x | x | 111
Cc1cc(/C=N/NC(N)=S)c(O)c(/C=N/NC(N)=S)c1 | -15 | 94 | -73 | 157* | 94 | 105
CCCC12CN(C(=O)c3ccc([N+](=O)[O-])cc3)CC(C)(CN(C(=O)c3ccc([N+](=O)[O-])cc3)C1)C2=O | -7 | 94 | 126* | -1 | 92 | 101
CC(C)C(NC(=O)CN(c1ccc2c(c1)OCCO2)S(=O)(=O)c1ccccc1)C(C)C | x | x | 0 | 0 | x | 96
O=C1CC2(CCN(C(=O)c3cccc(F)c3)CC2)Oc2ccccc21 | x | x | 17 | 6 | x | 95
O=C(COC(=O)CCCOc1ccccc1)NC1CCS(=O)(=O)C1 (stereo not drawn) | x | x | -5 | 2 | x | 97
O=C(COC(=O)C1CCN(S(=O)(=O)c2ccc3c(c2)OCCO3)CC1)NC1CCS(=O)(=O)C1 (stereo not drawn) | x | x | 115* | 1 | x | 95
COc1ccc([N+](=O)[O-])cc1NCc1c(F)cccc1F | x | x | 43 | -1 | x | 99
COc1ccccc1CNC(=S)NC1CCCC1 | 7 | 100 | 9 | 0 | 93 | 69*
Cc1cccc(C(=O)N2CCc3cc(-c4nc(NC(=O)CN5CCCC5)sc4C)ccc32)c1 | 3 | 106 | 0 | 0 | 102 | 94
CCN(CC)c1ncnc2c1ncn2[C@H]1CN(Cc2ccccc2)C[C@@H](CO)O1 | x | x | x | x | x | 95
SMILES | MEKK2mut PB1 HTS | MEKK2wt PB1 HTS | CRFR2-BP antag | CRFR2-BP ag | MEKK3 PB1 HTS | ABCB6 inh MLPCN
COc1ccc(C2=CC(c3ccc(C)cc3)n3nnnc3N2)cc1 (stereo not drawn) | -2 | 96 | -81 | 92* | 100 | 97
CCN(CC(=O)Nc1ccc2c(c1)OCCO2)C(=O)c1ccc(CS(C)(=O)=O)cc1 | x | x | -6 | -1 | x | 96
CN(Cc1ccco1)S(=O)(=O)c1nnc(NC(=O)c2ccccc2Cl)s1 | -2 | 98 | 3 | -1 | 99 | 93
Cn1c(-c2ccc(-c3ccccc3)cc2)c[nH]c1=S | 5 | 102 | 108* | 0 | 106 | 101
CC(C)c1cccc(-c2csc(C(C)(O)c3ccc(F)c(F)c3)n2)c1 (stereo not drawn) | x | x | x | x | x | 98
CC(C)NC(=O)CN1C(=O)CSc2ccc(S(=O)(=O)N3CCCC3)cc21 | 3 | 103 | 64* | 4 | 96 | 100
COc1ccc(S(=O)(=O)N2N=C(c3cccc(NS(C)(=O)=O)c3)CC2c2ccco2)cc1 (stereo not drawn) | 21 | 14* | -9 | 2 | 100 | 96
CCOC(=O)Cn1c(=O)oc2cc(S(=O)(=O)NC(C)(C)CC)ccc21 | 9 | 100 | 89* | 0 | 109 | 102
CCc1nc2c(c(=O)c3ccccc3n2C)c(=O)n1C1CCCCCC1 | 1 | 101 | -175 | 226* | 118 | 94
O=C(COC(=O)c1ccc(Cl)nc1)Nc1cc(S(=O)(=O)N2CCOCC2)ccc1Cl | x | x | -16 | 3 | x | 96
CCN1C[C@@H]2[C@@H]3C(=O)N(C)C(=O)[C@@H]3[C@](Cc3ccccc3)(C1=O)N2C(=O)c1ccccc1 | x | x | 4 | 0 | x | 97
COc1cc2c(cc1OC)C1=C(C#N)CC/C(=N\S(=O)(=O)c3cccc(Cl)c3)N1CC2 | -2 | 93 | 15 | 5 | 100 | 73*
Cn1cc(/C=C2\SC(=S)N(NC(=O)c3ccccc3)C2=O)c2ccccc21 | -4 | 73 | -112 | 72* | 96 | 120
CC(NC(=O)c1ccc(NC(=O)CC2SC(N3CCCC3)=NC2=O)cc1)c1ccc(S(N)(=O)=O)cc1 (stereo not drawn) | x | x | 5 | 1 | x | 104
Cc1c(NC(=O)COC(=O)c2ccc(Cl)nc2)c(=O)n(-c2ccccc2)n1C | x | x | -13 | 0 | x | 91
Nc1nnc(-c2cc3ccccc3oc2=O)s1 | 5 | 105 | -12 | -2 | 104 | 100
Cc1ccc2oc(=O)c(/C=C(\O)c3ccccc3)nc2c1 | -1 | 90 | -25 | 71* | 100 | 93
Cc1c(NC2=C(Cl)C(=O)N(c3ccccc3)C2=O)c(=O)n(-c2ccccc2)n1C | 0 | 104 | 19 | -1 | 103 | 97
O=C(CNS(=O)(=O)c1cccs1)NCc1ccccc1 | 2 | 110 | -16 | 8 | 114 | 98
O=C(COC(=O)c1cc(S(=O)(=O)N2CCCC2)ccc1O)NCCc1ccccc1 | x | x | 0 | 2 | x | 95
O=C(Nc1cccc(F)c1)c1cc(S(=O)(=O)N2CCOCC2)ccc1N1CCCC1 | x | x | -35 | 66* | x | 98

Bioassay records from PubChem BioAssay.
